Active and inactive are the calls of the source. Rule for the calls: active = hit-call score of the fitted dose curve at least 0.9, where 1 is the maximum; inactive = score below 0.9.

This note sets out measurements from PubChem BioAssay (EPA / NIEHS).

Read-out in this test: ABC Transporter (ABCB1), ABCB1 (gene 5243)
Description: LTEA_HepaRG_ABCB1: Life Technologies and Expression Analysis (LTEA) Assay for ABC Transporter (ABCB1) using HepaRG (AID 2283460). Particulars: mRNA level, 48 h; actives raise or lower the signal. As to the method: LTEA_HepaRG is a cell based, multiplexed-readout assay that uses HepaRG, a human liver cell line, with measurements taken at 48 hours after chemical dosing on a 96-well plate.LTEA_HepaRG_ABCB1 is one of 102 assay component(s) measured in the LTEA HepaRG cell culture assay. It is a marker of Steatosis/NR mediated transport.Data from the assay component LTEA_HepaRG_ABCB1 was analyzed into 1 endpoint. This assay endpoint, LTEA_HepaRG_ABCB1, was analyzed with bidirectional fitting relative to DMSO as the negative control and baseline of activity. Using a type of inducible reporter, measures of mRNA induction for gain or loss-of-signal activity can be used to understand regulation of transcription factor activity. To generalize the intended target to other relatable targets, this assay endpoint is annotated to the transporter intended target family, where the subfamily is ABC transporter.
A total of 1060 chemcials from the ToxCast library were tested in eight-point concentration-response experiments. Cell culture and cytotoxicity assays were conducted at Thermo Fisher Scientific's Custom Services facility (Madison, WI). A single lot of human HepaRG cells (Thermo Fisher Scientific, Frederick, MD) was used for the cell culture experiments. 96-well format collagen type I coated plates of human HepaRG cells were prepared using established methods. Briefly, cryopreserved HepaRG cells were thawed, plated at a density of approximately 100,000 cells/well in HepaRG Thaw, Plate, and General Purpose media (HPRG770, Thermo Fisher Scientific), and incubated for 48 hours. 0.5% DMSO was selected as vehicle control to balance the requisite need of DMSO in HepaRG cultures to maintain differentiation (for example, baseline metabolism, proportions of hepatocytes vs. cholangiocytes), while enabling further hepatic receptor pathway activation (for example, PXR and CAR) in response to chemical exposure. 48 hours after plating, the culture medium was replaced with HepaRG Serum-Free Incudtion Media. Cells were exposed to each test chemical in duplicate and maintained in CO2 incubators for another 48 hours. Chemical plates were thawed to room temperature and 200x concentrations of treatment groups were prepared. 8-point conentration-reponse curves were made with the highest exposure at 100 uM, followed by half-log dilutions, all in 0.5% DMSO. Each test plate contained variouse controls, induction positive controls (1mM phenobarbital), cytotoxicity positive controls ([…] aflatoxin B1), vehicle controls (0.5% DMSO), and total lysis controls (0.5% DMSO). Cell morphology images were taken using an Essen IncuCyte FLR automated microscope, with six 96-well plates imaged in about 24 minutes. Images were captured and exported and JPEG files. Spent culture media was transfered to black-well plates for the LDH assay, and remaining media was sorted at -80 C for later use. Cells were treated with RLT buffer and frozen until shipped for gene expression analysis. Total RNA was isolated from the cell suspension in 75 uL of Buffer RLT (Qiagen, Germantown, MD 20874) by Quintiles/Expression Analysis (Durham, NC) using a custom isolation procedure. Total RNA from each plate well was transferred to a preamplification plate. Fluidigm's 96.96 Dynamic ArrayTM (Fluidigm, Amsterdam, the Netherlands) technology was used for gene expression analyses by quantitative reverse transcription polymerase chain reaction (qRT-PCR, performed by Quintiles/Expression Analysis, Durham, NC)89. Standard TaqManTM Assays (Applied Biosystems/ThermoFisher Scientific, Foster City, CA) were used to assess the expression of 93 genes selected based on their selectivity and sensitivity to important hepatic receptors known to be modulated by environmental chemicals; importance in human hepatocyte functionality; and hepatotoxicity. […]
As for `CCCCCCC(=O)O`, the compound was called inactive.
With `CCN(CC)CCNc1ccc(CNC=O)c2sc3ccc(OC)cc3c(=O)c12`, the concentration at half-maximal activity (AC50) (usually the concentration giving half of the maximal activity seen) was 60.8 µM (active).
As to `CCCCCCCCOC(=O)CCCCCCCCC(=O)OCCCCCCCC`, the compound was classed as inactive.
Still for that read-out and setting: to `NC(=O)N(O)[C@@H]1C=C[C@H](Oc2cccc(Oc3ccc(F)cc3)c2)C1` belongs “inactive”.
`NC(=O)N1C(=O)C(C(=O)c2cc(Cl)cs2)c2cc(F)c(Cl)cc21` (stereo not given): the AC50 is 19.4 µM (active).
As for `CCCOc1sc(C(=O)N2CCC(c3cc(CN)ccc3F)CC2)c(C)c1Br`, the outcome was inactive.
The same measure, in the same setting: next, `CCCCOCCO`: “inactive”.
Same read-out and setting: next, `c1ccc2c(c1)ccc1ccccc12`: “inactive”; `CCCOC(=O)c1ccc(O)cc1`: “inactive”.
Regarding `CCc1nn(C2CCCCC2)c2cc(C3(C#N)CCC(C(=O)O)CC3)ccc12` (stereo not given), the AC50 was 12.4 µM (active).
On to `OCCC(F)(F)C(F)(F)C(F)(F)C(F)(F)C(F)(F)C(F)(F)C(F)(F)C(F)(F)F`, for which the compound was called inactive.
The same measure, in the same setting: to `CN1CCC[C@H]1c1cccnc1` belongs “inactive”.
With `Cc1oc(-c2ccccc2)nc1CCOc1ccc(C[C@H](Nc2ccccc2C(=O)c2ccccc2)C(=O)O)cc1`, the AC50 is 26.5 µM (active).
Same read-out and setting: to `Cc1cc(CCN2CCN(c3nsc4ccccc34)CC2)cc2c1NC(=O)CC2(C)C` belongs 79.8 µM (active).
With `OCCC(F)(F)C(F)(F)C(F)(F)C(F)(F)C(F)(F)C(F)(F)F`, the call was inactive.
Still for that read-out and setting: next, `OC1CCC(C2CCCCC2)CC1` (stereo not given): “inactive”; `O=C(OCCOCCOC(=O)c1ccccc1)c1ccccc1`: “inactive”.
On to `CCc1ccc(CCOc2ccc(CC3SC(=O)NC3=O)cc2)nc1` (stereo not given), for which the AC50 is 11.2 µM (active).
For the compound `CC(C)CCCCCCOC(=O)CCCCC(=O)OCCCCCCC(C)C`, the result was inactive.
For the compound `CC(C)(C)CC(C)(C)c1ccc(O)c(-n2nc3ccccc3n2)c1`, the AC50 is 50 µM (active).
Turning to `O=C(O)c1ccccc1C(c1ccc(O)cc1)c1ccc(O)cc1`, the outcome was inactive.
Still for that read-out and setting: next, `CC(C)(C)c1cc(C(C)(C)C)c(O)c(C(C)(C)C)c1`: “inactive”.
As to `C#C[C@]1(O)CC[C@H]2[C@@H]3CCC4=CC(=O)CC[C@@H]4[C@H]3CC[C@@]21C`, the AC50 is 9.92 µM (active).
With `CCOC(=O)CC(O)(CC(=O)OCC)C(=O)OCC`, the call was inactive.
On the same count and under the same terms, next, `O=c1c(-c2ccc(O)cc2)coc2cc(O)ccc12`: “inactive”; `CCC(C)(C)C1CCC(O)CC1` (stereo not given): “inactive”.
Same read-out and setting: next, `CC(C)(C)c1cccc(C(C)(C)C)c1O`: “inactive”; `N#C[C@@H]1CC(F)(F)CN1C(=O)CNC1CC2CCC(C1)N2c1ncccn1` (stereo not given in full): “inactive”; `O=[N+]([O-])c1ccc(O)cc1`: “inactive”.
As to `COc1ccc([N+](=O)[O-])cc1N`, the compound was called inactive.
Still for that read-out and setting: next, `CC[C@H](C)[C@@H](C(=O)O)n1sc2ccccc2c1=O`: “inactive”; `CN(C)C=O`: “inactive”.
Take `CCCCCCCC(=O)O`: the AC50 is 12.4 µM (active).
In the case of `CCC(=C(c1ccc(O)cc1)c1ccc(OCCN(C)C)cc1)c1ccccc1`, the compound was classed as inactive.
The same measure, in the same setting: next, `COCC(C)OCC(C)O` (stereo not given): “inactive”.
In the case of `c1ccc2cc3c(ccc4ccccc43)cc2c1`, the AC50 is 13.2 µM (active).
For the compound `c1ccc2c(c1)Cc1ccccc1-2`, the result was inactive.
As for `CC(C)(C)c1ccc(O)c(C(C)(C)C)c1`, the result was inactive.
As to `CC[C@H](c1ccc(O)cc1)[C@@H](CC)c1ccc(O)cc1`, the AC50 was 77.5 µM (active).
On to `C=C(C)C(=O)OCCC(F)(F)C(F)(F)C(F)(F)C(F)(F)C(F)(F)C(F)(F)F`, for which the result was inactive.
